Test results: the supplement of paper PMC8728848
This excerpt belongs to a sample that is enriched for the strongest signals.

Columns and labels:
Assay in all cases: glycan array binding signal (z-score within array); higher = stronger binding
Details in all cases: glycan notation: IUPAC condensed, linker removed
[1] = target: Fuc(a1-2)Gal(b1-4)GlcNAc6S
How it was run: (§1)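 Glycan array data were curated from 3228 arrays in the Consortium for Functional Glycomics database and kept only where the protein sequence was available. Glycan names were converted to IUPAC-condensed notation, and columns mapping to the same glycan were averaged. The binding signal is a within-array Z-score, averaged across arrays of the same protein sequence at different concentrations or buffers and across linkers. Negative Z-scores can be read as non-binding.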

[2] = target: Fuc(a1-2)Gal(b1-4)[Fuc(a1-3)]GlcNAc(b1-3)Gal(b1-4)[Fuc(a1-3)]GlcNAc(b1-3)Gal(b1-4)[Fuc(a1-3)]GlcNAc
How it was run: as §1

[3] = target: Fuc(a1-2)Gal6S(b1-4)Glc6S
How it was run: as §1

[4] = target: Fuc(a1-2)[Gal(a1-3)]Gal
How it was run: as §1

[5] = target: Fuc(a1-2)[GalNAc(a1-3)]Gal(b1-4)GlcNAc
How it was run: as §1

[6] = target: Gal3S(b1-4)GlcNAc
How it was run: as §1

[7] = target: Gal3S4S(b1-4)GlcNAc
How it was run: as §1

[8] = target: Gal3S6S(b1-4)GlcNAc6S
How it was run: as §1

[9] = target: Gal6S(b1-4)Glc6S
How it was run: as §1

[10] = target: Gal6S(b1-4)GlcNAc6S
How it was run: as §1

[11] = target: GlcNAc(b1-2)Gal(b1-3)GalNAc
How it was run: as §1

[12] = target: Man(a1-2)Man(a1-3)Man
How it was run: as §1

[13] = target: Man(a1-2)Man(a1-3)[Man(a1-2)Man(a1-6)]Man(a1-6)[Man(a1-2)Man(a1-2)Man(a1-3)]Man
How it was run: as §1

[14] = target: Neu5Ac(a2-3)Gal(b1-4)Glc
How it was run: as §1

[15] = target: Neu5Ac(a2-6)Gal(b1-4)GlcNAc(b1-2)Man(a1-6)[Gal(b1-4)GlcNAc(b1-2)Man(a1-3)]Man(b1-4)GlcNAc(b1-4)GlcNAc
How it was run: as §1

[16] = target: Neu5Ac(a2-6)GalNAc
How it was run: as §1

[17] = target: Fuc(a1-2)Gal(b1-4)GlcNAc(b1-3)Gal(b1-4)GlcNAc(b1-3)Gal(b1-4)GlcNAc
How it was run: as §1

[18] = target: Fuc(a1-2)Gal(b1-4)[Fuc(a1-3)]GalNAc(b1-3)Gal(b1-4)[Fuc(a1-3)]GlcNAc
How it was run: as §1

[19] = target: Fuc(a1-2)Gal(b1-4)[Fuc(a1-3)]GalNAc(b1-3)Gal(b1-4)[Fuc(a1-3)]GlcNAc(b1-3)Gal(b1-4)[Fuc(a1-3)]GalNAc
How it was run: as §1

[20] = target: Fuc(a1-2)Gal(b1-4)[Fuc(a1-3)]GlcNAc
How it was run: as §1

[21] = target: Fuc(a1-2)[Gal(a1-3)]Gal(b1-4)[Fuc(a1-3)]GlcNAc
How it was run: as §1

[22] = target: Fuc(a1-2)[GalNAc(a1-3)]Gal
How it was run: as §1

[23] = target: Fuc(a1-3)GlcNAc
How it was run: as §1

[24] = target: Fuc(a1-3)[Gal(b1-4)]GlcNAc
How it was run: as §1

[25] = target: Gal(a1-2)Gal
How it was run: as §1

[26] = target: Gal(b1-3)[Neu5Ac(a2-6)]GalNAc
How it was run: as §1

[27] = target: Gal(b1-3)[Neu5Ac(b2-6)]GlcNAc
How it was run: as §1

[28] = target: Gal(b1-4)GlcNAc(b1-2)Man(a1-3)[Gal(b1-4)GlcNAc(b1-2)Man(a1-6)]Man(b1-4)GlcNAc(b1-4)GlcNAc
How it was run: as §1

[29] = target: Gal(b1-4)GlcNAc(b1-3)Gal(b1-4)GlcNAc(b1-3)Gal(b1-4)GlcNAc
How it was run: as §1

[30] = target: Gal(b1-4)GlcNAc(b1-3)[Gal(b1-4)GlcNAc(b1-6)]GalNAc
How it was run: as §1

[31] = target: Gal(b1-4)GlcNAc(b1-6)[Gal(b1-3)]GalNAc
How it was run: as §1

[32] = target: GalNAc(b1-4)GlcNAc
How it was run: as §1

[33] = target: GlcNAc(b1-3)GalNAc
How it was run: as §1

[34] = target: Kdn(a2-3)Gal(b1-4)GlcNAc
How it was run: as §1

[35] = target: Neu5Ac(a2-3)Gal(b1-4)[Fuc(a1-3)]GlcNAc
How it was run: as §1

[36] = target: Neu5Gc(a2-3)Gal(b1-3)GlcNAc
How it was run: as §1

Binder | glycan array binding signal (z-score) [1] | glycan array binding signal (z-score) [2] | glycan array binding signal (z-score) [3] | glycan array binding signal (z-score) [4] | glycan array binding signal (z-score) [5] | glycan array binding signal (z-score) [6] | glycan array binding signal (z-score) [7] | glycan array binding signal (z-score) [8] | glycan array binding signal (z-score) [9] | glycan array binding signal (z-score) [10] | glycan array binding signal (z-score) [11] | glycan array binding signal (z-score) [12] | glycan array binding signal (z-score) [13] | glycan array binding signal (z-score) [14] | glycan array binding signal (z-score) [15] | glycan array binding signal (z-score) [16] | glycan array binding signal (z-score) [17] | glycan array binding signal (z-score) [18] | glycan array binding signal (z-score) [19] | glycan array binding signal (z-score) [20] | glycan array binding signal (z-score) [21] | glycan array binding signal (z-score) [22] | glycan array binding signal (z-score) [23] | glycan array binding signal (z-score) [24] | glycan array binding signal (z-score) [25] | glycan array binding signal (z-score) [26] | glycan array binding signal (z-score) [27] | glycan array binding signal (z-score) [28] | glycan array binding signal (z-score) [29] | glycan array binding signal (z-score) [30] | glycan array binding signal (z-score) [31] | glycan array binding signal (z-score) [32] | glycan array binding signal (z-score) [33] | glycan array binding signal (z-score) [34] | glycan array binding signal (z-score) [35] | glycan array binding signal (z-score) [36]
CBM32-4 (Clostridium perfringens), P26831 (protein) MGSSHHHHHHSSGLVPRGSHMASVYEPSLVDAYVGDDGAKKAVDGDLKTRVKFLGAPSTGDTIVYDLGQEILVDNLKYVVLDTEVDHVRDGKIQLSLDGETWTDAINIGDGVENGVDDMFSTPLKNGYKHGNQSGGIVPIDSAYVEGDNLNQKARYVRILFTAPYRHRWTVINELMINNGEYIPTVNDPT | -0.104 | -0.29 | 4.3 | -0.4 | -0.266 | -0.195 | 3.87 | 5.67 | 4.96 | 4.9 | -0.264 | -0.021 | -0.564 | -0.183 | -0.336 | -0.363 | – | – | – | – | – | – | – | – | – | – | – | – | – | – | – | – | – | – | – | –
NakA (Mycobacterium tuberculosum) (protein) SVVKPTKVTVFSPDGGADNPGEADLAIDGNPATSWKTDIYTDPVPFPSFKNGVGLMLQLPQATVVGTVAIDVASTGTKVEIRSASTPTPATLEDTAVLTSATALRPGHNTISVEAAAPTSNLLVWISTLGTTDGKSQADISEITIYAASD | – | – | – | 0.037 | – | – | – | – | -0.213 | – | – | – | – | – | – | – | 2.46 | 1.53 | 2.85 | 2.46 | 2.29 | 0.057 | 3.17 | -0.303 | -0.019 | -0.457 | -0.353 | -0.5 | -0.502 | -0.414 | -0.553 | -0.305 | -0.001 | -0.507 | -0.418 | -0.404
